These results are taken from PubChem BioAssay (Tox21).

Records with an inconclusive call do not appear. Calls of active or inactive are those of the source. Unless noted, calls follow the shape of the dose curve; as a rule, active = well fitted curve in the direction sought with a large enough effect in the repeat runs; inconclusive = weak or mixed curves; inactive = no such curve, though single readings can be large; an effect the other way counts as inactive or inconclusive.

Assay [1] is described as follows: Caspase-3/7 induction in HepG2 cells by small molecules, qHTS assay (AID 1346978). Also: nearly all actives have a fitted effect of over 15% in size. A digest of the protocol: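 Wild-type HepG2 cells, 2,000/well, settled 5 hr at 37 C and 5% CO2, then compound-treated for 17 hr; caspase-3/7 activity read by luminescent Caspase-Glo 3/7 after 30 min at room temperature.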
(In general: qHTS replaces the single test concentration by a dilution series.)

Assay [2] in a line: Caspase-3/7 induction in CHO-K1 cells by small molecules, qHTS cell viability counter screen (AID 1346979). Also: nearly all actives have a fitted effect of over 35% in size. A digest of the protocol:
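CHO-K1 wt, 1,500 cells/well; 5hr pre-incubation 37C/5% CO2; compound pin transfer (DMSO); 16hr exposure; CellTiter-Fluor added, 1hr, fluorescence read.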

Assay [3] can be described thus: Caspase-3/7 induction in CHO-K1 cells by small molecules, qHTS assay (AID 1346980). Also: nearly all actives have a fitted effect of over 15% in size. A digest of the protocol:
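Wild-type CHO-K1 cells exposed to compounds for 17hr at 37 C, 5% CO2. Caspase-3/7 activity then measured by Caspase-Glo 3/7 luminescence after 30min at room temperature.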

A short description of assay [4]: Caspase-3/7 induction in HepG2 cells by small molecules, qHTS cell viability counter screen (AID 1346981). Also: series mostly up to about 92 µM; nearly all actives have a fitted effect of over 30% in size. The method, boiled down: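 Steps: seed 2,000 HepG2 cells per well; incubate 5 hr at 37 C; pin-add compounds in DMSO; incubate 16 hr; add CellTiter-Fluor; after 1 hr at 37 C and 5% CO2, read fluorescence.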
Assay [5] deals with Nuclear receptor subfamily 1 group I member 2 (Homo sapiens) (UniProt O75469). Nature of the assay: Human pregnane X receptor (PXR) small molecule agonists, qHTS assay (AID 1346982). Also: nearly all actives have a fitted effect of over 35% in size. Also: potency is read from the fitted curve at half-maximal effect. A digest of the protocol:
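Agonist mode qHTS: PXR-Luc HepG2 cells plated 5 hr before DMSO-dissolved compounds were pinned in, cultured 24 hr at 37 C, 5% CO2; ONE-Glo luminescence readout.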

Assay [6] concerns the target Acetylcholinesterase (Homo sapiens) (UniProt P22303). Briefly: Acetylcholinesterase (AChE) small molecule antagonists: enzyme-based qHTS assay (AID 1347397; calls by dose curve; also: nearly all actives have a fitted effect of over 55% in size). The settings on record: Potency: AChE enzyme activity inhibition. The method, boiled down:
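Recombinant human AChE (50 mU/mL) preincubated with compound 30 min at room temperature; acetylthiocholine plus DTNB then added, and thiocholine formation read colorimetrically after 10 min at room temperature. DMSO served as vehicle control.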

For assay [7] the target is unchanged. Nature of the assay: Acetylcholinesterase (AChE) small molecule antagonists: fluorescence cell-based qHTS assay (AID 1347398; calls by dose curve; also: nearly all actives have a fitted effect of over 50% in size). The note with it: Potency: AChE activity. The method, boiled down: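 SH-SY5Y cells (2000/well), attached overnight, incubated with compound 30 min at 37 C. Acetylthiocholine plus Thiolite Green then added for 40 min at room temperature. Thiocholine fluorescence (Ex/Em 490/520 nm) reports cellular AChE activity.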

The target is the same in assay [8]. Nature of the assay: Acetylcholinesterase (AChE) small molecule antagonists: enzyme-based qHTS assay with human liver microsomes (AID 1347399; calls by dose curve; also: nearly all actives have a fitted effect of over 60% in size). The settings on record: Potency: qHTS inhibition. A digest of the protocol:
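Recombinant human AChE (50 mU/mL in the enzyme mix) and human liver microsomes (0.25 mg/mL final) were preincubated with compound and NADPH (0.25 mg/mL final) for 30 min at 37 C. Acetylthiocholine/DTNB was then added; thiocholine was read colorimetrically after 10 min at room temperature.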

Assay [9] concerns the target Cytochrome P450 2D6 (Homo sapiens) (UniProt P10635). Briefly: Cytochrome P450 Family 2 Subfamily D Member 6 (CYP2D6) small molecule antagonists: luciferase reporter qHTS assay (AID 1671196). Also: nearly all actives have a fitted effect of over 50% in size. Also: potency is read from the fitted curve at half-maximal effect. The method, boiled down: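 P450-Glo format: CYP2D6 converts a proluciferin substrate to luciferin in an NADPH-driven reaction lasting 1 h at room temperature. Light output, proportional to CYP2D6 activity, reflects interference by test chemicals.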

For assay [10], the target named is Cytochrome P450 2C19 (Homo sapiens) (UniProt P33261). Briefly: Cytochrome P450 Family 2 Subfamily C Member 19 (CYP2C19) small molecule antagonists: luciferase reporter qHTS assay (AID 1671197). Also: nearly all actives have a fitted effect of over 65% in size. Also: potency is read from the fitted curve at half-maximal effect. A digest of the protocol: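 Compounds were tested on CYP2C19 activity via proluciferin conversion to luciferin. The 37C, 1 h reaction followed NADPH addition; detection reagent stopped it.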
(In general: In a reporter assay the amount or activity of a reporter protein is the signal.)

For assay [11], the target named is Cytochrome P450 2C9 (Homo sapiens) (UniProt P11712). Briefly: Cytochrome P450 Family 2 Subfamily C Member 9 (CYP2C9) small molecule antagonists: luciferase reporter qHTS assay (AID 1671198). Also: nearly all actives have a fitted effect of over 50% in size. Also: potency is read from the fitted curve at half-maximal effect. A digest of the protocol:
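P450-Glo proluciferin substrate with CYP2C9 enzyme; 10 min RT preincubation, then NADPH regeneration 1 h at 37C; luciferin detection reagent 20 min RT, luminescence in relative luminescence units.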

Assay [12] addresses Voltage-gated inwardly rectifying potassium channel KCNH2 (Homo sapiens) (UniProt Q12809). Nature of the assay: Human Ether-a-go-go-Related Gene (hERG) channel small molecule antagonists: fluorescence cell-based qHTS assay (AID 1671200).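 Also: hERG-expressing U2OS cells given a thallium stimulus after FluxOR II dye loading; series mostly up to about 77 µM; nearly all actives have a fitted effect of over 50% in size.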 The method, boiled down: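 Read-out: thallium influx as a surrogate for potassium, tracked as fluorescence (480 nm ex/540 nm em) every second for 2 min after Stimulus Buffer addition in dye-loaded hERG-U2OS cells.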
On the technique in general: The hERG channel carries a current that helps repolarise heart muscle cells.

For assay [13], the target named is Acetylcholinesterase (Homo sapiens) (UniProt P22303). Briefly: Acetylcholinesterase (AChE) small molecule antagonists: colormetric cell-based qHTS assay (AID 1347395; calls by dose curve; also: nearly all actives have a fitted effect of over 30% in size). The method, boiled down: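 SH-SY5Y cells; cpd 30 min 37 C; + DTNB/acetylthiocholine, 90 min 37 C; colorimetric thiocholine read; qHTS.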
The target in assay [14] is Cytochrome P450 1A2 (Homo sapiens) (UniProt P05177). Nature of the assay: Cytochrome P450 Family 1 Subfamily A Member 2 (CYP1A2) small molecule antagonists: luciferase reporter qHTS assay (AID 1671199). Also: nearly all actives have a fitted effect of over 50% in size. Also: potency is read from the fitted curve at half-maximal effect. The method, boiled down:
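Inhibition of CYP1A2 conversion of proluciferin to luciferin, detected by luminescence. Reaction run 1 h at room temperature with NADPH regeneration after brief compound preincubation.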

Assay [15] concerns the target Cytochrome P450 3A4 (Homo sapiens) (UniProt P08684). Briefly: Cytochrome P450 Family 3 Subfamily A Member 4 (CYP3A4) small molecule antagonists: luciferase reporter qHTS assay (AID 1671201). Also: nearly all actives have a fitted effect of over 50% in size. Also: potency is read from the fitted curve at half-maximal effect. The method, boiled down:
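Luminescent readout (RLU) proportional to CYP3A4 activity, from luciferin generated off a proluciferin substrate. Enzyme–substrate mix plus compound 10 min at room temp, NADPH regeneration 1 h, detection reagent 20 min.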

Sequence of Acetylcholinesterase (Homo sapiens) (P22303 whole entry, looked up): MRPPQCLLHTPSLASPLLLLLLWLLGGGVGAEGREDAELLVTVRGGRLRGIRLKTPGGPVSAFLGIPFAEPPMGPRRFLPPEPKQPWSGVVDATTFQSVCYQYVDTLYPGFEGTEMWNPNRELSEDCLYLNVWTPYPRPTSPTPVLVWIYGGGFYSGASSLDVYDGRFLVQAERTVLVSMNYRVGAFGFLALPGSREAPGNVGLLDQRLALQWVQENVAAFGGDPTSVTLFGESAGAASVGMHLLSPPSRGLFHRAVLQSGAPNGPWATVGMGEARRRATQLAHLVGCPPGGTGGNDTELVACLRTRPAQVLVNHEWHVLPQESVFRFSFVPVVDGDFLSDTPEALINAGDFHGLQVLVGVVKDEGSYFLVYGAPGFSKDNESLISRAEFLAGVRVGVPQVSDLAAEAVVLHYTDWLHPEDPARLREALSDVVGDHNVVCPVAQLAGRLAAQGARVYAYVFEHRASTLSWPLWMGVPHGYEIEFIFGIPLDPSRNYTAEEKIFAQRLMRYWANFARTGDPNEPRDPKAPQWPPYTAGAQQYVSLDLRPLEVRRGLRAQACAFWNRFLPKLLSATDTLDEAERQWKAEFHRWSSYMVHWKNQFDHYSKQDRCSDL
Sequence of Cytochrome P450 2D6 (Homo sapiens) (P10635 whole entry, looked up): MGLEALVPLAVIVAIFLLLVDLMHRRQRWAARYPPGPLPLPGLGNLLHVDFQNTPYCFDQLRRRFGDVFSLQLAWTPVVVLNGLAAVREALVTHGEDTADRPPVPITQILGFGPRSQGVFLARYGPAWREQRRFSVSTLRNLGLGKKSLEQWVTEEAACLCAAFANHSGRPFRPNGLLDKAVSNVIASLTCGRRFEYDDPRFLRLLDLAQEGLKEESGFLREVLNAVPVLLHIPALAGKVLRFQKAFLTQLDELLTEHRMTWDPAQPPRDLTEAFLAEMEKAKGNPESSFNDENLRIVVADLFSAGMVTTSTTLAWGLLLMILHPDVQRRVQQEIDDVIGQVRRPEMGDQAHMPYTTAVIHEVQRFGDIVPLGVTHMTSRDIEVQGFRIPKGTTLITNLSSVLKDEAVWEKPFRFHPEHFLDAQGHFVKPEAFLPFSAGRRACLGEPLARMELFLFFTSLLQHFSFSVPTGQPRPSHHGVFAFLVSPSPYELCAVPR
Sequence of Cytochrome P450 2C9 (Homo sapiens) (P11712 whole entry, looked up): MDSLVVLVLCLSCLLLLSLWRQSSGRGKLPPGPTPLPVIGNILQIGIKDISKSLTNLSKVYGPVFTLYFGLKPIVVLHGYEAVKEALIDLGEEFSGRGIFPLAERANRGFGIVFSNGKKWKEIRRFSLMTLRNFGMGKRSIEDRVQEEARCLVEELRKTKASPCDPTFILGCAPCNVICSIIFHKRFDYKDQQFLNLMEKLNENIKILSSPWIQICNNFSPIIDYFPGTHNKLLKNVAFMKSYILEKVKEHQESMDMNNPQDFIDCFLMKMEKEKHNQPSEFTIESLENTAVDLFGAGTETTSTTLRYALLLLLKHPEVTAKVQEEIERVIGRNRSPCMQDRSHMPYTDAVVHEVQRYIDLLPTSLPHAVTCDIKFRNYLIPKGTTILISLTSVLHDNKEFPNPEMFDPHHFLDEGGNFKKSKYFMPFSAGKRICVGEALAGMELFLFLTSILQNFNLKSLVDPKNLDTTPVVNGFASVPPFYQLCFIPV
Sequence of Cytochrome P450 2C19 (Homo sapiens) (P33261 whole entry, looked up): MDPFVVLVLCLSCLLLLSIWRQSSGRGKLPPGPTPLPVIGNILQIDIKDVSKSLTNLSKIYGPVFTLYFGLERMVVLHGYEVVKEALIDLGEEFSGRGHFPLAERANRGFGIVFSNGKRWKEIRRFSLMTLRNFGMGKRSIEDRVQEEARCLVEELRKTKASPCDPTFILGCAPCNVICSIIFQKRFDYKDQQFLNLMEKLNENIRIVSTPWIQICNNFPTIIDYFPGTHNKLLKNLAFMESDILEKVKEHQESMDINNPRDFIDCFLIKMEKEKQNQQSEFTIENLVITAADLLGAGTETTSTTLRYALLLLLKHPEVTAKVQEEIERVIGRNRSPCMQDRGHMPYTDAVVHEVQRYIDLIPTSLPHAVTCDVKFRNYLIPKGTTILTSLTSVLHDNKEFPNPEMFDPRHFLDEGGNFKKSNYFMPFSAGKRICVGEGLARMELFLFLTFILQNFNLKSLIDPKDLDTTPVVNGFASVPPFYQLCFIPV
Sequence of Cytochrome P450 3A4 (Homo sapiens) (P08684 whole entry, looked up): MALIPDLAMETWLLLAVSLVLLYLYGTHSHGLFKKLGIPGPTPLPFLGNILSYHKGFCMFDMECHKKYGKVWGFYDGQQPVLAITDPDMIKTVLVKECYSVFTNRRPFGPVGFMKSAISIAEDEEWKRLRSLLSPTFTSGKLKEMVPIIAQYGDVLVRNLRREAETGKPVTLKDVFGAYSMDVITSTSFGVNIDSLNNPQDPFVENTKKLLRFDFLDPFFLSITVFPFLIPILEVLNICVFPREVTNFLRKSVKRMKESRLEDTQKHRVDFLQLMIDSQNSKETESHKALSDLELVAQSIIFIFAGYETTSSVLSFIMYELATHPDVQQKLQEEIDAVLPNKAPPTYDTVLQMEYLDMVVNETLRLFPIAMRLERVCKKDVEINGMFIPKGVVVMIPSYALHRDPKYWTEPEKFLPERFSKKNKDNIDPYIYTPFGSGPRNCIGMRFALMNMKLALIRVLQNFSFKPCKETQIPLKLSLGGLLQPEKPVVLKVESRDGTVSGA
Sequence of Cytochrome P450 1A2 (Homo sapiens) (P05177 whole entry, looked up): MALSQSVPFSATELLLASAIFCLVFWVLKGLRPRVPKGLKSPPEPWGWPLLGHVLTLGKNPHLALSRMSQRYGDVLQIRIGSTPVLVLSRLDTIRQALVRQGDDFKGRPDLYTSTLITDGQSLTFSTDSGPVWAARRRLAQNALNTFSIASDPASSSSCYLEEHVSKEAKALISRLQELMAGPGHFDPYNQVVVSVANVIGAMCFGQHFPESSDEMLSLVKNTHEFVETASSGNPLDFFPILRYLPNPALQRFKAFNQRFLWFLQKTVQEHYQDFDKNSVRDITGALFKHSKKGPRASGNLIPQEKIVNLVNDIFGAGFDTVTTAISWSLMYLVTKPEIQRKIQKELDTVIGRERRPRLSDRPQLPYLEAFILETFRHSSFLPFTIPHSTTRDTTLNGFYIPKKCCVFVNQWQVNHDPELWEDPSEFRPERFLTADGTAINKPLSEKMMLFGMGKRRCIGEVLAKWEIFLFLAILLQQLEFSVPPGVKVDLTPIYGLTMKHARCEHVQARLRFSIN
Sequence of Voltage-gated inwardly rectifying potassium channel KCNH2 (Homo sapiens) (Q12809 whole entry, looked up): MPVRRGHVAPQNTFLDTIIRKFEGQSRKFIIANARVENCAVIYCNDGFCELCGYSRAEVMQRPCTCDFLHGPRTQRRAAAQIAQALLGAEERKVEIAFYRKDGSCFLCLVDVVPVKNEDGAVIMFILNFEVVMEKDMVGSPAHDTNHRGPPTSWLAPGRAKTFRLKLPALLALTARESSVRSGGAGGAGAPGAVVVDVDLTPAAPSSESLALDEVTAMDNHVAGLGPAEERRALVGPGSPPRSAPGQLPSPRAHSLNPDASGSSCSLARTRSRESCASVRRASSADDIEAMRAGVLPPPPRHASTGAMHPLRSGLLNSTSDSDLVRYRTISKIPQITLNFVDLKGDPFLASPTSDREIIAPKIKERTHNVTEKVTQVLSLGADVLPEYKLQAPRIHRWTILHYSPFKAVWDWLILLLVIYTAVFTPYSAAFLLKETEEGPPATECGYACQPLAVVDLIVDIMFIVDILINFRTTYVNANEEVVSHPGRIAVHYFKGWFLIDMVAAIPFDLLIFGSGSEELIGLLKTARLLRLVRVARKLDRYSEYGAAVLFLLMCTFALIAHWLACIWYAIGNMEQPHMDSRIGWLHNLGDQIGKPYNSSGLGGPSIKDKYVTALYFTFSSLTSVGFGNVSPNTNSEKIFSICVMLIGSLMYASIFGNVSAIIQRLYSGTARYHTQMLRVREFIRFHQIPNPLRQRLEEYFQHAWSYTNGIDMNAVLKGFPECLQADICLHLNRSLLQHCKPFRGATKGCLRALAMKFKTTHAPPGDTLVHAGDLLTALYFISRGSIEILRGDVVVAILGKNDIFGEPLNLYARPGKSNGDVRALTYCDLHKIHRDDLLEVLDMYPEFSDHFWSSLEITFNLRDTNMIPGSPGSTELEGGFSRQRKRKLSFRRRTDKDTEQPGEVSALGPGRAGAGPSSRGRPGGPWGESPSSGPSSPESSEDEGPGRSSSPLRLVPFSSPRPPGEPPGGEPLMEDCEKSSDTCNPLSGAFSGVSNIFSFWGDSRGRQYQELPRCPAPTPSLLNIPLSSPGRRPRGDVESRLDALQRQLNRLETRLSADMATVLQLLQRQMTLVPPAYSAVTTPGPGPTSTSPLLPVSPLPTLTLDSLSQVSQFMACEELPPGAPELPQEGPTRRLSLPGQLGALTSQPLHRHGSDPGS
Sequence of Nuclear receptor subfamily 1 group I member 2 (Homo sapiens) (O75469 whole entry, looked up): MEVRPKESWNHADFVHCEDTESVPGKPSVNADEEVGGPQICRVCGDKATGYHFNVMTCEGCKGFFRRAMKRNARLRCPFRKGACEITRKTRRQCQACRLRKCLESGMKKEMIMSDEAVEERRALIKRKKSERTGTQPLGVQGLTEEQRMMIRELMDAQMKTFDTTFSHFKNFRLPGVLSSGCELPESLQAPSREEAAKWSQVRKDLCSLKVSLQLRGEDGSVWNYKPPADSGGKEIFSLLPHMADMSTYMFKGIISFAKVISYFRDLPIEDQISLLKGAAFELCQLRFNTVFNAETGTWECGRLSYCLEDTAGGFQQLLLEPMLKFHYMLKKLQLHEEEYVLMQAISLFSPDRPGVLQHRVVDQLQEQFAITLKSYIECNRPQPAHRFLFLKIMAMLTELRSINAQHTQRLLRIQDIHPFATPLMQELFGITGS

For the compound `CCCN(CC1CC1)c1c([N+](=O)[O-])cc(C(F)(F)F)cc1[N+](=O)[O-]`, the Potency entry in [1], in assay [2], in assay [3], in assay [4], in [6] and in [7] was “inactive” throughout. Besides, the Potency entry in assay [8], in [9] and in assay [12] was “inactive” in each case. The Potency in assay [5] was 19.3 µM (active); in [10], 20 µM (active); in assay [11], 31.7 µM (active).
Take `NNC(=O)c1cccnc1`: the Potency entry in assay [1], in assay [2], in assay [3], in assay [4], in assay [13] and in assay [7] was “inactive” each time. The Potency entry in assay [8] and in assay [12] was “inactive” each time. Besides, the Potency is 27.4 µM (active) in assay [5], 71.3 µM (active) in assay [10], 12.7 µM (active) in assay [14] and 2.53 µM (active) in assay [15].
For `O=C(NCc1cccnc1)Nc1ccc([N+](=O)[O-])cc1`, the Potency result in assay [1], in [2], in assay [3], in assay [4], in assay [5] and in [6] was “inactive” in each case. Moreover, the Potency entry in assay [7], in assay [8] and in [12] was “inactive” throughout. Further, the Potency in assay [9] was 35.6 µM (active); in assay [10], 2 µM (active); in [11] it was 5.03 µM (active); in assay [14], 17.8 µM (active); in assay [15] it was 0.796 µM (active).
`Brc1ccccc1`: the Potency entry in assay [1], in [2], in assay [3], in assay [4], in assay [5] and in [6] was “inactive” in each case. For the same compound, the Potency entry in assay [7], in assay [8], in assay [9], in [11], in [12] and in assay [15] was “inactive” each time.
As for `CC(Cl)C(C)Cl` (stereo not drawn), the Potency result in assay [1], in assay [2], in assay [3], in assay [4], in assay [5] and in assay [13] was “inactive” each time. Also, the Potency result in assay [7], in assay [8], in [9], in assay [10], in assay [11] and in assay [14] was “inactive” in each case. Besides, the Potency entry in assay [12] and in assay [15] was “inactive” throughout.
Take `C/C=C/C=O`: the Potency entry in [1], in [2], in [3], in [4], in [5] and in [6] was “inactive” throughout. Also, the Potency entry in assay [7], in assay [8], in assay [9], in [12] and in assay [15] was “inactive” throughout. For the same compound, the Potency in [10] is 34 µM (active).
`C=CC(=O)OC(C)(C)C`: the Potency entry in assay [1], in assay [2], in assay [3], in [4], in assay [5] and in assay [6] was “inactive” throughout. Also, the Potency entry in [7], in assay [8], in assay [9], in [12] and in [15] was “inactive” throughout. For the same compound, the results for the Potency in assay [10] and in assay [14] were 30.6 µM (active) and 2.43 µM (active), respectively.
With `O=C1C(Cl)C(CCl)CN1c1cccc(C(F)(F)F)c1` (stereo not drawn), the Potency result in assay [1], in [2], in assay [3], in assay [4], in [13] and in assay [7] was “inactive” throughout. Besides, the Potency result in [8], in [11] and in assay [15] was “inactive” each time. The Potency is 24.3 µM (active) in assay [5], 8.94 µM (active) in assay [10] and 1 µM (active) in assay [14].
Take `O=C=Nc1ccc(Cl)cc1`: the Potency entry in assay [1], in assay [2], in assay [3], in assay [4], in [7] and in assay [8] was “inactive” throughout. In addition, the Potency result in [9], in assay [12] and in assay [15] was “inactive” throughout. In addition, the results for the Potency in assay [5], in [10] and in [11] were 1.54 µM (active), 2 µM (active) and 7.96 µM (active), respectively.
